Assay outcomes: PubChem BioAssay, National Center for Advancing Translational Sciences (NCATS)
HCMV antiviral: blocks human cytomegalovirus replication; AID 1259415; HFF cells, HCMV-luciferase reporter, 72 h; hits give low values; activity change, negative = inhibition, % at 57.5 µM; hit rate 4.5% among 410,000; in the data active = activity change below about -60%; inconclusive = no clear call, values can overlap the other calls; inactive = above about -39%; note: % is set by controls: 0 for no effect and ±100 for the full control effect
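Two-dose cell screen: HFF monolayers treated with compounds and infected with luciferase-expressing HCMV at 1 PFU/cell, 72 h at 37C, then lysed for luciferase measurement.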
HCV inhibitor: blocks hepatitis C virus; Potency, µM (top dose mostly 41.8 µM), for inactives: at the top dose activity change, negative = inhibition, hits mostly inhibitors; Huh7.5.1 HCVcc-Cre infection, luciferase reporter, 44 h; hit rate 3.4% among 340,000; active = well fitted inhibition curve with a large enough effect; inconclusive = small, poorly fitted or top-dose-only effect, or another doubt; inactive = no such curve, though single readings can be large or run the other way; note: potency is the fitted concentration of half-maximal effect; % is set by controls: 0 for no effect and ±100 for the full control effect
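Compounds are dispensed onto cells plated 4 h earlier at 1,000 per well, with HCVcc-Cre virus (about 0.5 moi) added next. Following 44 h of culture, luminescent signal is measured for 15 sec after 15 min with substrate at room temperature.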
Marburg entry inh: Marburg virus entry inhibition; Marburg virus pseudotyped entry inhibition, cell reporter; Potency, µM (doses to about 37.8 µM), for the others: top-dose activity change, negative = inhibition, most hits filed as inhibitors; hit rate 1.8% among 300,000; AID 540276; calls by dose curve; tested in HEK293 cells; note: potency is the fitted concentration of half-maximal effect; % is set by controls: 0 for no effect and ±100 for the full control effect
LASV entry inh: Lassa virus entry inhibition; Lassa virus pseudotype entry inhibition, cell reporter; Potency, µM (top dose mostly 37.9 µM), without a hit: top-dose activity change, negative = inhibition, hits mostly inhibitors; hit rate 1.2% among 300,000; AID 540256; calls by dose curve; tested in HEK293 cells; note: potency is the fitted concentration of half-maximal effect; % is set by controls: 0 for no effect and ±100 for the full control effect; nearly all actives have a fitted effect of over 50% in size
SARS PLP yeast: SARS-CoV PLP inhibition in yeast | Potency, µM (titrated, usually from 32.9 µM), for inactives: top-dose activity, positive = growth rescue, hits mostly activators | hit rate 0.19% among 330,000 | S. cerevisiae expressing SARS-CoV PLpro, growth rescue; calls by dose curve; note: potency is the fitted concentration of half-maximal effect; 0% is about no effect; nearly all actives have a fitted effect of over 55% in size
FMDV inh: antivirals against foot and mouth disease virus; AID 1159524; FMDV antiviral cell-based qHTS; hit rate 1.2% among 410,000; Potency, µM (top dose mostly 57.9 µM), without a hit: at the top dose activity change, negative = inhibition, actives largely listed as inhibitors; calls by dose curve; tested in HEK293T cells; note: read-out not given here; potency is the fitted concentration of half-maximal effect; % is set by controls: 0 for no effect and ±100 for the full control effect; nearly all actives have a fitted effect of over 45% in size
Numbers without * were called inactive; ? = inconclusive; / = no result given; ! = a repeat was not active; [ ] = another dose, or the depositor's remark. The list is not random: actives were taken first. Their share in the collection is about 8%.

SMILES	HCMV antiviral	HCV inhibitor	Marburg entry inh	LASV entry inh	SARS PLP yeast	FMDV inh
O=C(Nc1ccc(Br)cc1F)N1CCC2(CC1)Oc1ccccc1C(=O)N2Cc1ccccc1F	?	/	0.3%[46.1 µM]	/	/	-8.3%
O=C(Nc1ccccc1C(F)(F)F)c1noc2c1CCCCC2	1.6	/	?	23.1%[46.1 µM]	/	0.9%
COc1ccccc1C(=O)N1CCCC(c2nc(SCCN3CCOCC3)ncc2C)C1 (stereo not given)	/	/	/	/	/	-2.4%
CCOc1cc([C@@H]2C[C@H]3CN(c4ccccc4)C(=O)[C@]34CCCN24)ccc1OC	-68.6*	?	?	/	-0.3%	4.5%
CC(=O)N(C)c1ccc(N=Nc2ccc3ncccc3c2)cc1	30.0	-27.1%	?	10µM*	/	-14.5%
Cc1ccc2cc(CN(Cc3ccc4c(c3)OCO4)Cc3nnnn3Cc3ccco3)c(=O)[nH]c2c1	?	15.8µM*!	?	?	-0.3%	0.8%
Cc1cc(OCC(=O)NCc2cccnc2)c2c3c(c(=O)oc2c1)CCCC3	0.0	10µM*	/	/	-3.1%	-8.4%
COc1ccc(/C=N/OCC(=O)NC(c2ccccc2)c2ccccc2)c(OC)c1	-5.8	?	?	2.24µM*	-20.4%	?
CC(C)c1ccc(CN2C(=O)C(n3cccc3)c3cccc(F)c32)cc1 (stereo not given)	-31.2	/	/	/	/	/
Brc1ccc2c(c1)-n1c(nc3ccccc31)CN2	-35.9	/	/	/	/	/
Cc1cc(C)nc(/N=c2/ssnc2Cl)c1	-29.3	-7.8%	-20.6%	5.6%	-18.4%	28.2µM*
CCN(C(=O)CN1CC=C(c2ccccc2)CC1)c1c(N)n(Cc2ccccc2)c(=O)[nH]c1=O	-61.8*	-7.6%	?	?	3.0%	-5.6%
COc1ccccc1OCC(=O)Nc1nc(C)c(C)s1	-13.1	?	?	12.6µM*	-5.3%	31.8%
Cc1cccc(N2CCN(C(=O)C3CCN(S(=O)(=O)N4CCOCC4)CC3)CC2C)c1 (stereo not given)	-16.9	?	-19.1%	-12.9%	0.4%	?
Cc1cc(C)cc(SCc2noc(C(=O)NCCCN3CCOCC3)c2C(=O)NCCCN2CCOCC2)c1	-29.4	1µM*	/	/	0.2%	-5.2%
O=C(NCCCN1CCOCC1)c1onc(CSc2ccncc2)c1C(=O)NCCCN1CCOCC1	11.7	9.2%	/	/	/	0.5%
COc1ccccc1Nc1nnc(SCC2CCCCO2)s1 (stereo not given)	89.7	7.94µM*	7.08µM*	/	2.6%	-48.3%
c1ccc(Cn2c(-c3ccccc3)c[n+]3c2SCCC3)cc1	?	2.51µM*	?	?	-0.1%	-12.7%
Cc1nc2sc(C(c3cccs3)N3CCN(c4cccc(Cl)c4)CC3)c(O)n2n1 (stereo not given)	-61.9*	-28.7%	/	/	-1.8%	0.0%
O=C1NC(=S)NC(=O)C1=Cc1cccn1-c1ccc(O)cc1	-99.4*	?	/	/	-0.1%	20µM*
CC(C)C[C@@H](CN1CCC[C@H]1CN1C(=O)C(=O)NC[C@@H]1Cc1ccccc1)N1C[C@H](Cc2ccc(O)cc2)N(CC2CCCCCC2)C(=O)C1=O	-103.0*	/	/	/	/	-20.2%
COC(=O)[C@H]1[C@H](CO)[C@H]2Cn3c(cccc3=O)[C@@H]1N2CC1CCCCC1	-13.3	/	/	/	/	/
O=C1c2ccccc2C(=O)c2c1ccc(O)c2O	17.8	15.6%	/	/	/	-14.4%
COc1ccc2nc(NC(=O)c3nc(S(=O)(=O)Cc4ccc(C)cc4)ncc3Cl)sc2c1	-99.6*	/	?	?	/	-8.8%
O=C(/C=C/c1ccc2c(c1)OCO2)Nc1nc(-c2ccccc2)cs1	?	6.31µM*	?	-26.5%	4.3%	14.1µM*
SMILES	HCMV antiviral	HCV inhibitor	Marburg entry inh	LASV entry inh	SARS PLP yeast	FMDV inh
CC(C)CN(C(=O)CN1CCOCC1)c1c(N)n(CC(C)C)c(=O)[nH]c1=O	-72.3*	3.8%	-23.2%	5.3%	11.0%	-22.1%
CCn1nc(C)c(CN2CCCC(C(=O)c3cccc(OC(C)C)c3)C2)c1C (stereo not given)	?	8.91µM*	/	/	-1.8%	?
C[C@H](NC(=O)c1ccccn1)C(O)c1nc2ccccc2[nH]1 (stereo not given in full)	-1.9	/	/	/	/	/
N[C@@H](Cc1cc(I)c(O)c(I)c1)C(=O)O	12.2	1.9%[8.37 µM]	-1.5%	16.2%	-0.1%	-18.6%
Cc1ccc(NNC(=O)c2ccno2)c(C)c1	-14.7	?	8.91µM*	?	-1.4%	-10.4%
CCN(CC(=O)Nc1ccccc1OC)C(=O)c1ccc2[nH]c3c(c2c1)CC(C)CC3 (stereo not given)	-5.6	10µM*	/	/	3.4%	?
COc1ccccc1-n1cc([C@@H]2C[C@H]3CN(c4ccccc4)C(=O)[C@]34CCCN24)cn1	-96.9*	5.62µM*	10µM*	?	-1.7%	-7.4%
Cc1c(-c2ccccc2)n(-c2ccccc2O)c2nc3c(c(=O)n(C)c(=O)n3C)n12	-63.5*	/	?	?	/	25.1µM*
Oc1ccc2c3c1O[C@H]1c4c(c5ccccc5n4Cc4ccccc4)C[C@@]4(O)C(C2)N(CC2CC2)CC[C@]314	/	/	/	/	/	-29.9%
CCOc1ccc(NS(=O)(=O)c2ccc(NC(=S)NC(=O)C(C)C)cc2)cc1	5.9	-10.2%	-20.2%	?	-5.4%	19.7%
Cc1ccc(-c2ccc(C#N)c(=O)n2CC(=O)N(C)C)cc1	-70.0*	-1.3%	-7.2%	-29.1%	7.4%	-2.0%
N#CC(C#N)=NNc1ccc([N+](=O)[O-])cc1	-90.5*	11.2µM*	?	?	-14.2%	-20.8%
CC(CC(=O)Nc1ccc(F)cc1)S(=O)(=O)c1cc2c3c(c1)CCN3C(=O)CC2 (stereo not given)	-11.4	/	/	-4.7%[46.1 µM]	/	-4.6%
COc1ccc(N2CC3=C(C2=O)C(c2ccc(O)c(OC)c2)NC(=O)N3C)cc1 (stereo not given)	-5.2	/	2.9%[46.1 µM]	3.3%[46.1 µM]	/	-21.5%
Cc1nc(-c2ccc(OCC(C)C)c(C#N)c2)sc1C(=O)O	57.8	/	/	/	/	/
CSc1ncc(C(=O)Nc2ccc(C)c(Cl)c2)c(-c2ccccc2)n1	?	/	/	9.4%[46.1 µM]	/	-24.6%
CC(=O)N1CCc2c(sc3c2c(=O)n(CCc2ccccc2)c(=O)n3Cc2cccc(C)c2)C1	-0.7	/	-3.1%[46.1 µM]	/	/	?
COc1ccc2c(c1)c1c(c(=O)n(Cc3ccccc3)c(=O)n1CC(=O)NCc1ccccc1Cl)n2C	12.6	/	-4.5%[46.1 µM]	7.0%[46.1 µM]	/	-22.6%
Cc1[nH]c2ccccc2c1/C=N/Nc1nc(Nc2ccccc2)nc(N2CCOCC2)n1	-99.4*	?	0.326µM*	5.8µM*	-20.7%	-11.3%
CN1CCN(CCCNC(=O)Cn2ncc3c4ccccc4n(C)c3c2=O)CC1	9.4	-17.3%	/	/	12.7%	-16.7%
COc1ccc(C(=O)O)cc1Nc1nc2ccc(C)cc2n2cnnc12	-2.2	/	22.7%[46.1 µM]	/	/	23.4%
